From PubChem BioAssay AID1159580 (chemical genetic matrix, 2015)
Among all 5,500 compounds or so, about 2,000 (36%) were called active. About 18% were inconclusive and are not listed. Rule as the data show it: active = normalized growth mostly below about 0.91 (no sharp cut-off); inconclusive = no clear call, values can overlap the other calls; inactive = mostly above about 0.92. The list shows a part of the results.

Assay: chemical genetic growth profiling, strain panel (AID 1159580);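 also: tested at 20 µM; growth read once vehicle control cultures reached saturation at 30 °C; 1 = growth at the plate median or of vehicle wells; lower values mean less growth of the strain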
Conditions: S. cerevisiae deletion strains, growth OD

Measured: normalized growth

CC(C)[C@@]1(NC(=O)[C@@H]2C=C3c4cccc5[nH]cc(c45)C[C@H]3N(C)C2)O[C@@]2(O)[C@@H]3CCCN3C(=O)[C@H](Cc3ccccc3)N2C1=O
inactive: locus YAL040C, strain CLN3, hits give low values 0.989 | locus YCL061C, strain MRC1 (second series), hits give low values 0.996 | locus YDR363W, strain ESC2, hits give low values 0.993 | locus YER002W, strain NOP16, hits give low values 0.998 | locus YMR263W, strain SAP30, hits give low values 0.999 | locus YMR307W, strain GAS1, hits give low values 0.982 | locus YNL153C, strain GIM3, hits give low values 0.99 | locus YNL175C, strain NOP13, hits give low values 1.01 | locus YNL197C, strain WHI3, hits give low values 1 | locus YNL224C, strain SQS1, hits give low values 0.972 | locus YOR083W, strain WHI5 (second series), hits give low values 1.04 | locus YPL055C, strain LGE1, hits give low values 0.99 | locus YPL241C, strain CIN2, hits give low values 0.998
